High-throughput results (PubChem BioAssay)
Compounds with a hit are over-represented: about 1.6% of the library has one in this group of screens.
KCNQ2 pot – enhances the rat KCNQ2 potassium channel | O88943 | CHO-K1 KCNQ2, FluxOR thallium flux fluorescence; stronger effect = higher value | B-score at 10 µM | 0.54% of 310,000 active;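 active = fluorescence ratio B-score at least 3 SD of library B-scores, with initial fluorescence B-score within 3 of them, cut at about 5.3 in these data; same plate scores as AID 2156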;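 note: B-score of peak minus minimum over baseline fluorescence ratio after K+ and Tl+ stimulus; positive B-score means potentiation of KCNQ2 with more thallium influx and brighter signal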
KCNQ2 inh – blocks the rat KCNQ2 potassium channel; O88943; CHO-K1 KCNQ2, FluxOR thallium flux, 20 min; stronger effect = lower value; B-score at 10 µM; 1.1% of 310,000 active; AID 2156;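 active = fluorescence ratio B-score at most minus 3 library SDs, with starting brightness B-score within 2 library SDs, cut at about -5.5 in these data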
KCNQ2 inh conf – confirmation of rat KCNQ2 potassium channel inhibitors; KCNQ2-expressing cells, thallium flux, inhibition; stronger effect = lower value; shares compounds with KCNQ2 inh; activity change, negative = inhibition, % at 10 µM; AID 493025; 57% of 1,000 active;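 note: 0% = vehicle wells and values are ratio percent relative to vehicle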
KCNQ1 spec – human KCNQ1 activity in KCNQ2 inhibitor specificity screen; 15% of 1,000 active; shares compounds with KCNQ2 inh; AID 493026; KCNQ1-expressing cells, FluxOR thallium flux fluorescence; stronger effect = lower value; activity change, negative = inhibition, % at 10 µM;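 active = activity change at least 3 SD of negative controls below their mean in both duplicate wells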;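 note: CHO cells stably transfected with KCNQ1 and depolarized by potassium stimulus; peak minus minimum fluorescence over baseline after thallium addition; 0% = vehicle negative control and -100% = blank without thallium stimulus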
Target sequence (P51787 whole entry, looked up): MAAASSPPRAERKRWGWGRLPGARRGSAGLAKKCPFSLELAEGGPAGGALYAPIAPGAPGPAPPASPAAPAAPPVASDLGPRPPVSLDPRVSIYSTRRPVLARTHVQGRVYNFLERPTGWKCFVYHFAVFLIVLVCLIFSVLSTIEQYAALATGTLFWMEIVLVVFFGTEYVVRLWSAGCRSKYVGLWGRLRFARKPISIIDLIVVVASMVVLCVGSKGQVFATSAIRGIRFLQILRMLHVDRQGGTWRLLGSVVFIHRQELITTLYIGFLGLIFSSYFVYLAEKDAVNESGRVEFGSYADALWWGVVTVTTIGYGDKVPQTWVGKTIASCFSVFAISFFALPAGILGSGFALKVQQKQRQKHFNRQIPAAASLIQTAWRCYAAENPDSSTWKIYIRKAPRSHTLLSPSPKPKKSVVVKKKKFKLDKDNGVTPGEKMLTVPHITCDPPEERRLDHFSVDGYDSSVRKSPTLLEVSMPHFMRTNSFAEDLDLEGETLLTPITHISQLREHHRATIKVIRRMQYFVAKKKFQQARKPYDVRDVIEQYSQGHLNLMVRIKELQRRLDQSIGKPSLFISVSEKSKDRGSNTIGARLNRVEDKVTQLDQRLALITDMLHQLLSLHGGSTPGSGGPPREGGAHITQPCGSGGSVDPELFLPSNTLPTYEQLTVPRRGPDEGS
CHO Tl ctr – KCNQ2 inhibitor counter-screen hit in parental CHO cells | shares compounds with KCNQ2 inh | thallium flux counter-screen; stronger effect = lower value | activity change, % at 10 µM | 14% of 1,000 active;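 note: 0% = vehicle negative controls with stimulus buffer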
KCNQ2 inh confirm – rat KCNQ2 inhibition confirmed by electrophysiology. KCNQ2-expressing cells, automated patch clamp current. 49% of 550 active. calls only at 10 µM. shares compounds with KCNQ2 inh
* marks the source's active call; other numbers are inactive results; i = inactive; · = no result given; + = active, no number. Unless noted, the rule behind the calls is not given here.

SMILES	KCNQ2 pot	KCNQ2 inh	KCNQ2 inh conf	KCNQ1 spec	CHO Tl ctr	others
COc1ccccc1CNC(=O)CN1C(=O)C(C)N(c2ccc(C)cc2)C1=O (configuration not stated)	-7.5	-7.5*	i	i	i
COc1ccc(OC)c(NC(=O)CSC2=NN3CCCC(=O)N=C3S2)c1	0.75	i	·	·	·
C=CCOC(=O)C1=C(C)N=C2SCCC(=O)N2C1c1ccc(OC(=O)c2ccco2)cc1 (configuration not stated)	·	i	·	·	·
COc1cc2cc(C(c3nnnn3Cc3ccc(F)cc3)N3CCCCCC3)c(=O)[nH]c2cc1OC (configuration not stated)	-7.7	-7.7*	-28%*	i	i	KCNQ2 inh confirm=+
c1ccc(CNc2ncnc3nc[nH]c23)cc1	1.4	i	·	·	·
CC(C)c1ccc(C(=O)N(c2ccccn2)C(C)c2ccco2)cc1 (configuration not stated)	·	i	·	·	·
Cc1ccc(OCC(=O)N2CCc3ccccc3C2)c(C)c1	-7.8	-7.8*	-30%*	i	i	KCNQ2 inh confirm=+
CC1(C)CC2CC(C)(CN2C(=S)Nc2ccccc2)C1 (configuration not stated)	·	i	·	·	·
Cc1cc2oc(C(=O)N(Cc3ccc(N(C)C)cc3)CC3CCCO3)c(C)c2cc1C (configuration not stated)	-8.6	-8.6*	-37%*	-36%*	-34%*	KCNQ2 inh confirm=+
COC(=O)CCC(=O)Nc1ccc(N=Nc2ccccc2)cc1	·	i	·	·	·
CS(=O)(=O)N(CC(=O)Nc1ccccc1-c1ccccc1)c1ccccc1	·	i	·	·	·
COc1cc(-c2cc(C(=O)Nc3ccc(S(N)(=O)=O)cc3)c3ccccc3n2)cc(OC)c1OC	·	i	·	·	·
[O-]/C(=C(\C(=S)Nc1ccc(SC(F)F)cc1)[n+]1cccc(CO)c1)c1ccc(Cl)s1	·	i	·	·	·
C=CCn1c(SCC(=O)c2cc(C)n(C(C)COC)c2C)nc2sc(C)c(C)c2c1=O (configuration not stated)	-11	-11*	i	i	i
CCOC(=O)/C(=N\Nc1cc(C(F)(F)F)ccc1Cl)N(CC)CC	-8.9	-8.9*	i	i	i
Cc1cccc(NC(=O)CSc2ncnc3sc(C)c(C)c23)n1	0.74	i	·	·	·
CCOC(=O)c1c(NC(=S)Nc2ccccc2)sc2c1CC(C)(C)SC2	·	i	·	·	·
COCCCNC(=O)C(Cc1ccccc1)NS(=O)(=O)c1ccc2c(c1)c(=O)n(C)c(=O)n2C (configuration not stated)	·	i	·	·	·
N/C(CC(=O)Nc1cc(C(F)(F)F)ccc1Cl)=N\O	0.38	i	·	·	·
Cc1cccc(Oc2cc(NC(=O)c3ccccc3)cc([N+](=O)[O-])c2)c1	-7.3	-7.3*	i	i	i
O=C(CC12CC3CC(CC(C3)C1)C2)Nc1ccccc1N1CCOCC1	-6.8	-6.8*	-30%*	-34%*	-20%*	KCNQ2 inh confirm=i
COc1ccc(-c2[nH]ncc2CNC(C)CCn2cccn2)cc1F (configuration not stated)	1.8	i	·	·	·
COC(=O)C1CC(=O)N(CCc2c[nH]c3ccccc23)C1 (configuration not stated)	0.75	i	·	·	·
CCOC(=O)c1c(-c2cccs2)csc1NC(=O)C(C)(C)C	-7	-7*	-35%*	-37%*	-34%*	KCNQ2 inh confirm=i
CCOc1ccc(C(=O)OCCCN(C)C)cc1	0.02	i	·	·	·
SMILES	KCNQ2 pot	KCNQ2 inh	KCNQ2 inh conf	KCNQ1 spec	CHO Tl ctr	others
CCN(CC)CC#CCOC(c1ccccc1)c1ccccc1	·	i	·	·	·
O=C(OCc1cc([N+](=O)[O-])cc2c1OCOC2)c1ccccn1	1.3	i	·	·	·
Cc1cc(-c2ccc(C(C)C)c(S(=O)(=O)N3CCC(C)CC3)c2)on1	-8.4	-8.4*	-16%*	i	i	KCNQ2 inh confirm=i
CCCCC(=O)N/N=C(\C)c1cccc(NC(=O)C2CC2)c1	0.45	i	·	·	·
CN(C)S(=O)(=O)c1cc(NC(=O)CSc2nn(-c3ccc(Cl)cc3)c(=S)s2)ccc1Cl	·	i	·	·	·
CC(C)CC(c1nnnn1C1CCCCC1)N1CCN(c2ncccn2)CC1 (configuration not stated)	·	i	·	·	·
COc1ccc(-c2[nH]ncc2CN2CCN(C3CCCCC3)C(=O)C2)cc1F	0.07	i	·	·	·
Cc1sc(NC(=O)c2ccco2)c(C(c2cccnc2)N2CCN(c3ccc(F)cc3)CC2)c1C (configuration not stated)	-10	-10*	-29%*	i	i	KCNQ2 inh confirm=i
Cc1ccccc1-n1c(-c2ccc(=O)[nH]n2)n[nH]c1=S	1.9	i	·	·	·
N#Cc1ccccc1CSc1nc2ccsc2c(=O)n1Cc1ccccn1	·	i	·	·	·
Cc1ccc(S(=O)(=O)NCc2cn3c(C)csc3n2)cc1	0.73	i	·	·	·
Nc1nc(NCc2ccco2)nc(NCCO)c1[N+](=O)[O-]	0.02	i	·	·	·
CC(C)(C)c1ccc(-c2nnc(SCCC#N)n2C2CCCC2)cc1	-8.5	-8.5*	-28%*	i	i	KCNQ2 inh confirm=i
COc1ccc(OC(C)C(=O)N2CCN(c3ccccn3)CC2)cc1 (configuration not stated)	0.77	i	·	·	·
O=C(O)Cc1coc2ccc3ccccc3c12	0.01	i	·	·	·
O=C(Nc1ccc2oc(=O)ccc2c1)c1ccc(-c2cccc([N+](=O)[O-])c2)o1	1.6	i	·	·	·
Cc1nn(C(C)C(=O)NCc2ccccc2Cl)c(=O)c2c1sc1ccccc12 (configuration not stated)	-7.8	-7.8*	-32%*	i	i	KCNQ2 inh confirm=+
CCOc1ccccc1NC(=O)c1ccccc1-c1nc(-c2ccccc2)no1	·	i	·	·	·
CCCCn1c(N)c(N(CC(C)C)C(=O)c2ccc(OCc3c(C)noc3C)cc2)c(=O)[nH]c1=O	0.06	i	·	·	·
CCC(=O)N1CCN(c2ccccc2NC(=O)COc2cccc(C)c2)CC1	-10	-10*	-28%*	i	i	KCNQ2 inh confirm=+
COc1cc(-c2cc(C(=O)N(C)Cc3ccccc3)c3ccccc3n2)cc(OC)c1OC	-7.2	-7.2*	-28%*	i	i	KCNQ2 inh confirm=+
Cn1nnc2c[n+](CC(=O)c3ccc4ccccc4c3)cc(Br)c21	·	i	·	·	·
Cc1ccc(S(=O)(=O)NC2c3cccc4cccc(c34)C2Sc2nncn2C)cc1 (configuration not stated)	1.5	i	·	·	·
O=C(NCCCN1CCOCC1)c1ccc(CNS(=O)(=O)c2ccc(Br)cc2)cc1	·	i	·	·	·
Cc1ccc(C(c2nnnn2C2CCCCC2)N(C)C2CCCCC2)cc1 (configuration not stated)	-8.3	-8.3*	i	i	i
SMILES	KCNQ2 pot	KCNQ2 inh	KCNQ2 inh conf	KCNQ1 spec	CHO Tl ctr	others
CC1CC(C)CN(C(=O)C(Cc2ccccc2)NC(=O)c2ccccc2)C1 (configuration not stated)	-7	-7*	i	i	i
COc1cc(CNCCO)cc(Cl)c1OCc1ccc(Cl)cc1Cl	-9.8	-9.8*	-41%*	-31%*	-31%*	KCNQ2 inh confirm=i
O=c1c2ccccc2[nH]c(=S)n1CCc1ccccc1	7.2*	i	·	·	·
Nc1nc(Cl)cc(Nc2ccccc2Cl)n1	3.4	i	·	·	·
COc1ccc(C)cc1NC(=O)CN1C(=O)COc2ccc(S(=O)(=O)N3CCC(C)CC3)cc21	·	i	·	·	·
O=C(NCC(c1ccco1)N1CCc2ccccc2C1)c1ccc(Br)cc1 (configuration not stated)	-9.7	-9.7*	-37%*	i	i	KCNQ2 inh confirm=+
